From PubChem BioAssay (NCI) come the findings set out here.

Common to all, as to assay: NCI-60 one-dose screen, 48 h (100 = growth as untreated, 0 = no growth, -100 = all killed)
What all share (details): 10 µM unless noted

For assay [1], the system named is DU-145 prostate.
The subject of assay [2] is K-562 leukemia.
Assay [3] relates to MALME-3M melanoma.
For assay [4], the system named is MDA-MB-231 breast.
Assay [5] concerns RXF 393 renal.
Assay [6] concerns SF-268 CNS.
The subject of assay [7] is SF-295 CNS.
Assay [8] has as its system SF-539 CNS.
The subject of assay [9] is UACC-257 melanoma.
In assay [10] the test system is M14 melanoma.
The subject of assay [11] is HCT-15 colon.
In assay [12] the test system is HT29 colon.
Assay [13] deals with SNB-75 CNS.
The test system of assay [14] is SNB-19 CNS.
In assay [15] the test system is U251 CNS.
For assay [16], the system named is PC-3 prostate.
Assay [17] deals with SK-MEL-5 melanoma.
In assay [18] the test system is UACC-62 melanoma.
Assay [19] has as its system LOX IMVI melanoma.
For assay [20], the system named is SK-MEL-28 melanoma.

Each structure is given as a SMILES string. About 83,000 compounds went through this panel and 20% of them were active in at least one assay; those are over-represented in the sample as a whole.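 Note: values are percent growth. 100 is the growth of untreated cells, values between 100 and 0 indicate rising inhibition; between -100 and 0 indicates cell death.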 Values without a mark were called inactive. The source made the active and inactive calls. The calls were made as follows: active = growth percent below 10; inactive = the rest.

In the case of `CC(C)C1(C(C)C)NC(=O)NC1=O`, the growth is 93.7% in assay [1]; 108% in [2]; 163% in assay [3]; 109% in [4]; 107% in assay [5]; 94% in assay [6]. The growth in assay [7] is 99.4%; in assay [8], 91.6%; in assay [9], 106%; in assay [10], 110%; in assay [11], 110%; in assay [12], 103%. Further, the growth was 94.5% in assay [13]; 101% in assay [14]; 103% in [15]; 93.3% in [16]; 91.5% in assay [17]; 106% in assay [18]. The growth in assay [19] was 102%; in assay [20] it was 95.9%.

For `CCN(CC)CCN1C(=O)c2c(c3c4ccccc4[nH]c3c3[nH]c4ccccc4c23)C1=O`, the growth was 105% in assay [1]; 17.8% in assay [2]; 86.1% in assay [3]; 83.8% in assay [4]; 83.6% in assay [5]; 87.3% in [6]. Further, the growth in assay [7] was 84.7%; in assay [8], 88.8%; in assay [9] it was 105%; in assay [10] it was 79.5%; in assay [11], 59.4%; in [12] it was 46.5%. Moreover, the growth in assay [13] is 80%; in assay [14], 80.3%; in [15], 87.9%; in assay [16], 82.5%; in [17] it was 94.3%; in [18] it was 87.2%. The growth in assay [19] is 82.3%; in [20], 96.3%.

Take `COc1cc(/C=C2/Oc3cc4occc4c(OC)c3C2=O)ccc1OCC(=O)Nc1ccncc1`: the growth in assay [1] was 112%; in assay [2], 107%; in assay [3] it was 110%; in assay [4], 89.9%; in assay [5], 118%; in assay [6], 105%. For the same molecule, the growth in assay [7] is 107%; in assay [8], 97%; in [9] it was 104%; in [10] it was 98.8%; in [11] it was 112%; in [12], 104%. In addition, the growth is 96.5% in [13]; 106% in [14]; 108% in assay [15]; 95.5% in assay [16]; 100% in assay [17]; 93.5% in assay [18]. For the same molecule, the values for the growth in assay [19] and in [20] were 99.5% and 117%, respectively.

Take `CCOC(=O)C1=C(N)Oc2cc(OC)ccc2C1c1ccc(F)c(F)c1` (stereo not given): the growth in assay [1] is 37.7%; in assay [2] it was 11.2%; in assay [3] it was 59.3%; in assay [4] it was 47.4%; in assay [5], -9.59% (active); in assay [6], 51.3%. Also, the growth in assay [7] was 17.7%; in assay [8], 17.8%; in assay [9], 53.4%; in assay [10], 18%; in assay [11], 22.3%; in [12] it was 2.96% (active). Moreover, the growth in [13] was 5.44% (active); in assay [14], 28.1%; in assay [15], 28.2%; in assay [16] it was 26.8%; in assay [17] it was 12.8%; in assay [18] it was 25.5%. Also, the growth in assay [19] was 43.8%; in [20], 63.2%.

With `COc1ccc(C(=O)NC(=O)Nc2ccc3c(c2)NC(=O)/C3=C\c2[nH]c(C)c(CCC(=O)O)c2C)c(F)c1`, the growth was 42.7% in [1]; 23.9% in assay [2]; 40.6% in assay [3]; 71.5% in assay [4]; 21.1% in [5]; 35% in [6]. Further, the growth in assay [7] was 42.7%; in assay [8] it was -5.86% (active); in assay [9] it was 14.1%; in assay [10] it was 33.2%; in assay [11], 39.6%; in assay [12], 55.6%. The growth is 44.2% in assay [13]; 27% in assay [14]; 0.371% (active) in assay [15]; 30.2% in assay [16]; 25.2% in [17]; 25.7% in assay [18]. For the same molecule, the growth in assay [19] is 26.9%; in [20], 31.1%.

Take `O=C(CSc1nnc(-c2cc3c([nH]c4ccccc43)c(-c3cccc(O)c3)n2)n1-c1ccccc1)c1ccccc1`: the growth is 47.8% in assay [1]; 21.8% in assay [2]; 55.4% in assay [3]; 78% in [4]; -11.4% (active) in [5]; 63.1% in assay [6]. Further, the growth in [7] was 16.8%; in assay [8] it was 33.1%; in assay [9] it was 93.3%; in [10], 30%; in [11], 46.3%; in assay [12] it was 64.9%. The growth in [13] was 45.8%; in [14] it was 84.2%; in assay [15], 32.9%; in assay [16], 40.2%; in [17], 33.2%; in [18], 69.8%. The growth was 11.2% in [19] and 71.5% in assay [20].

Turning to `O=C1COc2ccccc2C(=O)N1CCCCN1CCCCC1`, the growth was 93.7% in assay [1]; 50% in [2]; 93.8% in assay [3]; 109% in [4]; 118% in assay [5]; 100% in assay [6]. The growth in assay [7] was 93.9%; in assay [8] it was 102%; in [9], 102%; in [10], 91.9%; in assay [11], 91.3%; in assay [12], 73.6%. In addition, the growth in assay [13] was 99.5%; in assay [14] it was 99.4%; in assay [15] it was 88.9%; in assay [16], 57.7%; in [17], 99.1%; in [18], 91.6%. The growth was 90.7% in [19] and 95.6% in assay [20].

On to `OCCOCC(F)(F)F`, for which the growth in assay [1] was 109%; in assay [2], 97.2%; in assay [3] it was 99.6%; in assay [4] it was 124%; in assay [5] it was 113%; in [6], 102%. The growth in [7] is 103%; in assay [8], 96.7%; in [9], 118%; in [10], 112%; in assay [11], 108%; in assay [12] it was 105%. Besides, the growth is 88.3% in [13]; 117% in assay [14]; 105% in assay [15]; 97.8% in assay [16]; 107% in assay [17]; 113% in [18]. In addition, the figures for the growth in assay [19] and in assay [20] were 112% and 98.5%, respectively.
